# Experiments:
# [1] = biological target: Homeodomain-interacting protein kinase 3 (Homo sapiens) (UniProt Q9H422); details: at 10 µM
# [2] = biological target: T1, Serine/threonine-protein kinase haspin (Homo sapiens) (UniProt Q8TF76); details: at 1 µM
# T1 sequence (whole entry): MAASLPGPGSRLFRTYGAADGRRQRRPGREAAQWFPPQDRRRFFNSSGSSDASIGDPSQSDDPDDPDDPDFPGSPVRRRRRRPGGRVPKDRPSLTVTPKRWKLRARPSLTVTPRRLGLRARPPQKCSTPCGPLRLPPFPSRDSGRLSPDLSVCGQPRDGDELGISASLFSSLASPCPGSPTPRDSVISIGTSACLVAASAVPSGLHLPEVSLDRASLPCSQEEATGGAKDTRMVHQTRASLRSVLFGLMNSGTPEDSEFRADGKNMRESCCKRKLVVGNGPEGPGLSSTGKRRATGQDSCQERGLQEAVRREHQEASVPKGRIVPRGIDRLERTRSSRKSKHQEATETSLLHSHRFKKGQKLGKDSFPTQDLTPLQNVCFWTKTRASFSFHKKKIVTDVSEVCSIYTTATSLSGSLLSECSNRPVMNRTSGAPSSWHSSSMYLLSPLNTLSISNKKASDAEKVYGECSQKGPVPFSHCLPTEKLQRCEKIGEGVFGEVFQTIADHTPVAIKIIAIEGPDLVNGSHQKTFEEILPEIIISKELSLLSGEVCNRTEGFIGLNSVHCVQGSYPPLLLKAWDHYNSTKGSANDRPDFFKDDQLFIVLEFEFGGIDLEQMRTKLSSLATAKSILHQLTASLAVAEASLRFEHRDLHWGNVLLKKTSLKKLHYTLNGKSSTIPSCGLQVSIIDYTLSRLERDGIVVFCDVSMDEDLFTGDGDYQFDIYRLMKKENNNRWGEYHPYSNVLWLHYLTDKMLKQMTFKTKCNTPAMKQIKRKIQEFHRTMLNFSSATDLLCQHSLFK
# [3] = biological target: T1, Serine/threonine-protein kinase haspin (Homo sapiens); details: at 10 µM
# [4] = biological target: Tyrosine-protein kinase HCK (Homo sapiens) (UniProt P08631); details: at 1 µM
# [5] = biological target: Tyrosine-protein kinase HCK (Homo sapiens) (UniProt P08631); details: at 10 µM
# [6] = biological target: Tyrosine-protein kinase HCK (Homo sapiens) (UniProt P08631); details: at 1 µM; remark: listed apart in the source
# [7] = biological target: Tyrosine-protein kinase HCK (Homo sapiens) (UniProt P08631); details: at 10 µM; remark: listed apart in the source
# [8] = biological target: Insulin-like growth factor 1 receptor (Homo sapiens) (UniProt P08069); details: at 1 µM
# [9] = biological target: Insulin-like growth factor 1 receptor (Homo sapiens) (UniProt P08069); details: at 10 µM
# [10] = biological target: T2, Protein kinase C zeta type (Homo sapiens) (UniProt Q05513); details: at 10 µM
# T2 sequence (whole entry): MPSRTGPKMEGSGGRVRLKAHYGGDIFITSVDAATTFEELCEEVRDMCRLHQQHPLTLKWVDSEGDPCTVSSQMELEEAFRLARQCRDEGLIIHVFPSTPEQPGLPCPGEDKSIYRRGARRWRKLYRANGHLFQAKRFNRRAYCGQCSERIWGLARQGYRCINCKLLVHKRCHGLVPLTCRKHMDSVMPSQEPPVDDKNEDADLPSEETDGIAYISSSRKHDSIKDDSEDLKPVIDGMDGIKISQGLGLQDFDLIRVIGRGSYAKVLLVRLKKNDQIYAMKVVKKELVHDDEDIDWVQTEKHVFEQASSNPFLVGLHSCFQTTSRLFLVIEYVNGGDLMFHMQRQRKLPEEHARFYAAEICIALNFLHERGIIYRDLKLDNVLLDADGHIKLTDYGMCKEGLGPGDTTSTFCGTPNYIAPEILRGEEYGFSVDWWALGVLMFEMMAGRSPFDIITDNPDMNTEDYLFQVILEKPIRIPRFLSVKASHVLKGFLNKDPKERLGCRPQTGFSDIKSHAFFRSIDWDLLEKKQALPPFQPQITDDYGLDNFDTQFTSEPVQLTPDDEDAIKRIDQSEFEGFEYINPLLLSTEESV
# [11] = biological target: Protein kinase C eta type (Homo sapiens) (UniProt P24723); details: at 1 µM
# [12] = biological target: Protein kinase C eta type (Homo sapiens) (UniProt P24723); details: at 10 µM
# [13] = biological target: Protein kinase C theta type (Homo sapiens) (UniProt Q04759); details: at 1 µM
# [14] = biological target: Protein kinase C theta type (Homo sapiens) (UniProt Q04759); details: at 10 µM
# [15] = biological target: T3, Protein kinase C iota type (Homo sapiens) (UniProt P41743); details: at 1 µM
# T3 sequence (whole entry): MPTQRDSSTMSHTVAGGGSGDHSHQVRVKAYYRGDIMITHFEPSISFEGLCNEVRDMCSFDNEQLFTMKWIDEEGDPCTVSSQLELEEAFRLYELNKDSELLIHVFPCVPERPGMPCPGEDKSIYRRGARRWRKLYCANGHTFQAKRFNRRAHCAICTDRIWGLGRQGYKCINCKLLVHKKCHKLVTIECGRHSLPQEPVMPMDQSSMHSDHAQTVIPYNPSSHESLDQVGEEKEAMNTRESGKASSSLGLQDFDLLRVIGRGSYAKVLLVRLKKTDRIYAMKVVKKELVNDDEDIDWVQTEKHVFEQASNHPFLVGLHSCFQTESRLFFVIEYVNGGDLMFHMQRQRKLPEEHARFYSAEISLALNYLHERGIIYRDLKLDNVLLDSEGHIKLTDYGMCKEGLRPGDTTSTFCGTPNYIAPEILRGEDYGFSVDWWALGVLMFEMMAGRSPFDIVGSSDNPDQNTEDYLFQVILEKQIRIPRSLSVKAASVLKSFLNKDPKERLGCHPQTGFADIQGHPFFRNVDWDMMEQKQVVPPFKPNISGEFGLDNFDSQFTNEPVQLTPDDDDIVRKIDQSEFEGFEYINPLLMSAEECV
# [16] = biological target: T3, Protein kinase C iota type (Homo sapiens); details: at 10 µM
# [17] = biological target: T4, Serine/threonine-protein kinase D1 (Homo sapiens) (UniProt Q15139); details: at 1 µM
# T4 sequence (whole entry): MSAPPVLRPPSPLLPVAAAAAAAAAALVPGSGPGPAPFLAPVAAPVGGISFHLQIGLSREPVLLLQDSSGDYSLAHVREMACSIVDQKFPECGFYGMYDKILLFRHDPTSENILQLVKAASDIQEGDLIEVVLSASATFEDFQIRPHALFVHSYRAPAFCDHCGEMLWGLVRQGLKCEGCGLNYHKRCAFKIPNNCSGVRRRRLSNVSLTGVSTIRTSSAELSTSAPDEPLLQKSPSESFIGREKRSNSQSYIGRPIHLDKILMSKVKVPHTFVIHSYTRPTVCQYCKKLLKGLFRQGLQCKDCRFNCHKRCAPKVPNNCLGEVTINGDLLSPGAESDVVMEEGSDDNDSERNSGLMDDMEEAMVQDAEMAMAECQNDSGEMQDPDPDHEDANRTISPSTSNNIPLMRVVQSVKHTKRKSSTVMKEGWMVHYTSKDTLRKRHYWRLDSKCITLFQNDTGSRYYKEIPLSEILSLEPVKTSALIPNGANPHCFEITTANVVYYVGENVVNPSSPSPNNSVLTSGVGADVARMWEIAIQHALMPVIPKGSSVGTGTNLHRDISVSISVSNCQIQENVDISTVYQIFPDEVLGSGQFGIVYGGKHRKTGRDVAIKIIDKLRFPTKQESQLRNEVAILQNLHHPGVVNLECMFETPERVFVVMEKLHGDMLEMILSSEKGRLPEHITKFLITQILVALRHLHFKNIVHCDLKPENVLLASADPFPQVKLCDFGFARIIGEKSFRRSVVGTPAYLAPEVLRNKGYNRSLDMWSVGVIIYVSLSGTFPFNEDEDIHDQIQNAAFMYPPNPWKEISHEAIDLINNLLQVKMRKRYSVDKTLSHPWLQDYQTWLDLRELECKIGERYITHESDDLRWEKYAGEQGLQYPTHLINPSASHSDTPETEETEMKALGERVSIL
# [18] = biological target: T4, Serine/threonine-protein kinase D1 (Homo sapiens); details: at 10 µM
# [19] = biological target: T5, Serine/threonine-protein kinase D2 (Homo sapiens) (UniProt Q9BZL6); details: at 1 µM
# T5 sequence (whole entry): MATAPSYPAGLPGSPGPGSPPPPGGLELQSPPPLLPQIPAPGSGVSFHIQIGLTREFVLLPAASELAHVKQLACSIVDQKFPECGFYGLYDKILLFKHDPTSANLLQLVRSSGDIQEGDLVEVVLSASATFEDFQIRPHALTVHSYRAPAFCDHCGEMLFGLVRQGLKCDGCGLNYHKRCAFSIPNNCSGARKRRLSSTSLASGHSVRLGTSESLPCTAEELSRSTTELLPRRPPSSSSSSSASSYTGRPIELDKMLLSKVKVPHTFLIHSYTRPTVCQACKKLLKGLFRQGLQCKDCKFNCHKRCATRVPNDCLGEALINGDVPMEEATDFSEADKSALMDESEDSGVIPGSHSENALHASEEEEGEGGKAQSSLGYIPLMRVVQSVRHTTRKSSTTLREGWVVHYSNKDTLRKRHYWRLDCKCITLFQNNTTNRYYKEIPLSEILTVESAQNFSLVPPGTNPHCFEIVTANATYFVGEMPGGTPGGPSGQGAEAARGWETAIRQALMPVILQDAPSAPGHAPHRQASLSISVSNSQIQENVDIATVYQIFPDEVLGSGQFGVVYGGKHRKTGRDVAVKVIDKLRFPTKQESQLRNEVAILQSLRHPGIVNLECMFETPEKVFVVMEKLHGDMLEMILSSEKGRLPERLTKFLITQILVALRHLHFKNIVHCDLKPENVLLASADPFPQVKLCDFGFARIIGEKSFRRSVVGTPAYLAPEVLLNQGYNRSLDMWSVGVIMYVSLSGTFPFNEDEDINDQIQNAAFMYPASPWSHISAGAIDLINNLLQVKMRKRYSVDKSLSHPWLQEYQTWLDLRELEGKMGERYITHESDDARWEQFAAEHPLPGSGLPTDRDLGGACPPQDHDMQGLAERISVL
# [20] = biological target: T5, Serine/threonine-protein kinase D2 (Homo sapiens); details: at 10 µM
# Tyrosine-protein kinase HCK (Homo sapiens), sequence (P08631 2-526 limits assumed): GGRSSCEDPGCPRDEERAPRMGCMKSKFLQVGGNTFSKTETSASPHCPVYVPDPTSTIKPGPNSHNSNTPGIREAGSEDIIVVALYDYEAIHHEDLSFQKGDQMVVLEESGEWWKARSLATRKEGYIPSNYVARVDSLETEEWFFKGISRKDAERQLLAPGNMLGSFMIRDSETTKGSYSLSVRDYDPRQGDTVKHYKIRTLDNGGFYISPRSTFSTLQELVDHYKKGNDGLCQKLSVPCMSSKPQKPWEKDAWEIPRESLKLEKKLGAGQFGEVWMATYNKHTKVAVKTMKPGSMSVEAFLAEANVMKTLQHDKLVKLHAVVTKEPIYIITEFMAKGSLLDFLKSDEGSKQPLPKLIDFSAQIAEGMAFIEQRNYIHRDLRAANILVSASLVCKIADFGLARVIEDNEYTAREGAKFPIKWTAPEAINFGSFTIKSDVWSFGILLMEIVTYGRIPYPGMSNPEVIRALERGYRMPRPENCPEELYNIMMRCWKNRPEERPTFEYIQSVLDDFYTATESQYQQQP
# Protein kinase C theta type (Homo sapiens), sequence (Q04759 whole entry, looked up): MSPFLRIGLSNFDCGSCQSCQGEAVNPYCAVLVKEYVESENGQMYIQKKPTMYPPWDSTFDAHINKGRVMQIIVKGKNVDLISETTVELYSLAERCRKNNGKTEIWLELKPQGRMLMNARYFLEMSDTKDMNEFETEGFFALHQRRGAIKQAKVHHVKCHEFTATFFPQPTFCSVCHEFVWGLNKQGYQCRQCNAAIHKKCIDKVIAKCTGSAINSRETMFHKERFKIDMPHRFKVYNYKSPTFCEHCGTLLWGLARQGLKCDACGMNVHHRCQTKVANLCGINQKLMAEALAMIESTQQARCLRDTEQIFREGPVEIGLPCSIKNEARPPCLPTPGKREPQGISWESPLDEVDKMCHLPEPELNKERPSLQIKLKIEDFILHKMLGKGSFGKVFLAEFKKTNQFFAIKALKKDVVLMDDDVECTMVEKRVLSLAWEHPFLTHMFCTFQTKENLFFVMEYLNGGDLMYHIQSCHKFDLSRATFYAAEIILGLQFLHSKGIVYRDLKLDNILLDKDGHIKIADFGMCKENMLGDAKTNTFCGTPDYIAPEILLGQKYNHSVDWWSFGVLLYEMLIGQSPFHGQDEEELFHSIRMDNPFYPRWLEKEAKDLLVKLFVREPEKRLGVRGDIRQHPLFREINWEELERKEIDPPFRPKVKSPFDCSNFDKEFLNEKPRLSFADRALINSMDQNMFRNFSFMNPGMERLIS
# Insulin-like growth factor 1 receptor (Homo sapiens), sequence (P08069 31-736 limits assumed): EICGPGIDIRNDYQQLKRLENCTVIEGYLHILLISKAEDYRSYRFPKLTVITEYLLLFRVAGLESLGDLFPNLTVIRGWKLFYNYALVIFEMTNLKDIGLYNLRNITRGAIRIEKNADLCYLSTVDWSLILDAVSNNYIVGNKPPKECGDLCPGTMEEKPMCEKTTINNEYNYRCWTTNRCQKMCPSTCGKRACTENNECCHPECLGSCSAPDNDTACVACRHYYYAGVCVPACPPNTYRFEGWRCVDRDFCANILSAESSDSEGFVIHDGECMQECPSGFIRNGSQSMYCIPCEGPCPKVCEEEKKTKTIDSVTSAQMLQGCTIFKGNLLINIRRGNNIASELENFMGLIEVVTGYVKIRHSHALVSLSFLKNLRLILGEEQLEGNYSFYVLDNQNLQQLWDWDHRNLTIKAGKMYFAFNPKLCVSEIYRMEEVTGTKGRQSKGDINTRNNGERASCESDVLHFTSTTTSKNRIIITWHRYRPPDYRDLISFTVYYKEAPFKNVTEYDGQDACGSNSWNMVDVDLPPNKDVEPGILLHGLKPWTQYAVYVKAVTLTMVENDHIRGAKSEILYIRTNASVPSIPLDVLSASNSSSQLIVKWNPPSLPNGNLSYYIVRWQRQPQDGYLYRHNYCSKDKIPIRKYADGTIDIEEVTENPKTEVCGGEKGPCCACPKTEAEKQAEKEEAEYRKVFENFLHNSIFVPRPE
# Insulin-like growth factor 1 receptor (Homo sapiens), sequence (P08069 741-1367 limits assumed): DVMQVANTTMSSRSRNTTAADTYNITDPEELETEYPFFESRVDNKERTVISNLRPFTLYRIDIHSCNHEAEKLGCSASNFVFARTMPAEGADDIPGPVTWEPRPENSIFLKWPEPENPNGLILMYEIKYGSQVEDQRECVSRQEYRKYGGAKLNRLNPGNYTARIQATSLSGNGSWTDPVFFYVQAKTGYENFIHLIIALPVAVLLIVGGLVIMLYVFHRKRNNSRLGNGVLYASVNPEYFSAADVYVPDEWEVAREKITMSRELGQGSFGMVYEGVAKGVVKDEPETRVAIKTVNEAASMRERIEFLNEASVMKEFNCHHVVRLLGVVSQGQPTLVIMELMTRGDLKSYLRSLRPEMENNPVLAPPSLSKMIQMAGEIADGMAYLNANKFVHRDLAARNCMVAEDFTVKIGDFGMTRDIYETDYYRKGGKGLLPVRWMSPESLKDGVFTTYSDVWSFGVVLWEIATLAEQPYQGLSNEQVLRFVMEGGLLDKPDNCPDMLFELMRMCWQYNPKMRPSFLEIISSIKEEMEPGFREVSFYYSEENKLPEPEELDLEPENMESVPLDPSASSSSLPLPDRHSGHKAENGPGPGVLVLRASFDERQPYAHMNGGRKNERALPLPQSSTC
# Homeodomain-interacting protein kinase 3 (Homo sapiens), sequence (Q9H422 whole entry, looked up): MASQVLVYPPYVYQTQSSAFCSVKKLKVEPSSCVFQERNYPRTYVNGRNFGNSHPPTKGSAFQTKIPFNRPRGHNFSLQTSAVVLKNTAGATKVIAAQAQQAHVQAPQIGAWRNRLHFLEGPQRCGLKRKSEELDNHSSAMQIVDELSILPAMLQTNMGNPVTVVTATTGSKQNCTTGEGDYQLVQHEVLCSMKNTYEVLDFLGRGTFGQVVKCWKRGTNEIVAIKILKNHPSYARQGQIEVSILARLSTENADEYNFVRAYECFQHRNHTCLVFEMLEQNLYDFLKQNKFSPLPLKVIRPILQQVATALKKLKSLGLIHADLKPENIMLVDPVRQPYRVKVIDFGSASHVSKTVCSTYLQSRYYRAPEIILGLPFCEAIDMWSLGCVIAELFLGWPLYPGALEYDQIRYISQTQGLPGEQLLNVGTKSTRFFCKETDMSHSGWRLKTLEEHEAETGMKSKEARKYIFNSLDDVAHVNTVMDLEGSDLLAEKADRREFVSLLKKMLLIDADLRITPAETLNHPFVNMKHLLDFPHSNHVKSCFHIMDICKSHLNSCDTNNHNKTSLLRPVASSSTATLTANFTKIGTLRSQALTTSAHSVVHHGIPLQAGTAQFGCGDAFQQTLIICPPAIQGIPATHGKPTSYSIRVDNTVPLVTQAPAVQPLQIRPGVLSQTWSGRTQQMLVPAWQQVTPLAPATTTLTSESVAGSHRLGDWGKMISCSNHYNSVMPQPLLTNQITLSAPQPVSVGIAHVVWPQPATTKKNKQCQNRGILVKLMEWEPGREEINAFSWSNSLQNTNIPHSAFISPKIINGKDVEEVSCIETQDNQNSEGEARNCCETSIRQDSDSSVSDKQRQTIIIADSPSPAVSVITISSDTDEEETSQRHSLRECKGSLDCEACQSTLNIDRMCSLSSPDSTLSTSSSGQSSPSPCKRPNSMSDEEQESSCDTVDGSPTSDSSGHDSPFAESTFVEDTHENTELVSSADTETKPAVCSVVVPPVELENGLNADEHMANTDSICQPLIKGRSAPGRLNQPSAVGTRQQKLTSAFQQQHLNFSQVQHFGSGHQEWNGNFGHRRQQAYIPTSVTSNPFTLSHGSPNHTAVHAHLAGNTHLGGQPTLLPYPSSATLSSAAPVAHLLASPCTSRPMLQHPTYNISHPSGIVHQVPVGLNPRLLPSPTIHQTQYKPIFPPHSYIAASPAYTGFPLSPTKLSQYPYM
# Protein kinase C eta type (Homo sapiens), sequence (P24723 whole entry): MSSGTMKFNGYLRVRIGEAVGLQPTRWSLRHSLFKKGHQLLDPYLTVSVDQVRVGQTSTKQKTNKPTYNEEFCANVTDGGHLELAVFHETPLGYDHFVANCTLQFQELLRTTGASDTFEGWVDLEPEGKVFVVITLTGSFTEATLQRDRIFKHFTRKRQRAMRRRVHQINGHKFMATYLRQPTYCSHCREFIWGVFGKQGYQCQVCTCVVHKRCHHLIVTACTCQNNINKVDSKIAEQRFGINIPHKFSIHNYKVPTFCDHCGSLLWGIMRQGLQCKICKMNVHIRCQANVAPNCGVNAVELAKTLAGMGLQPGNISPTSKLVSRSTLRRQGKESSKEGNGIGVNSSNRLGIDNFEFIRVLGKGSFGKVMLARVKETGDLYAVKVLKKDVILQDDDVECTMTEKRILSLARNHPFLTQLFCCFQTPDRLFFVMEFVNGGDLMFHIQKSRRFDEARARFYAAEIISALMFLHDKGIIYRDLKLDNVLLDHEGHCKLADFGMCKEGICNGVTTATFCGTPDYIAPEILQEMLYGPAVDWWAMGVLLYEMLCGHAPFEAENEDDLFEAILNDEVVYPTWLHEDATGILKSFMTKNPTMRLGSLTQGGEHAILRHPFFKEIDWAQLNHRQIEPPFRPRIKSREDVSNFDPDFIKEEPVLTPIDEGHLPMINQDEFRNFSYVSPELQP
structure (smiles),measurement,setting,value
CO[C@H]1C[C@@H]2CC[C@@H](C)[C@@](O)(O2)C(=O)C(=O)N2CCCC[C@H]2C(=O)O[C@H]([C@H](C)C[C@@H]2CC[C@@H](O)[C@H](OC)C2)CC(=O)[C@H](C)/C=C(\C)[C@@H](O)[C@@H](OC)C(=O)[C@H](C)C[C@H](C)/C=C/C=C/C=C/1C,residual activity,[1],110%
same,residual activity,[2],86%
same,residual activity,[3],106%
same,residual activity,[4],73%
same,residual activity,[5],81%
same,residual activity,[6],99%
same,residual activity,[7],87%
same,residual activity,[8],123%
same,residual activity,[9],112%
same,residual activity,[10],112%
same,residual activity,[11],93%
same,residual activity,[12],76%
same,residual activity,[13],94%
same,residual activity,[14],113%
same,residual activity,[15],89% (inactive)
same,residual activity,[16],77%
same,residual activity,[17],93%
same,residual activity,[18],97%
same,residual activity,[19],102%
same,residual activity,[20],107%
COc1cccc(-c2cc(=O)c3ccccc3o2)c1N,residual activity,[1],98%
same,residual activity,[2],118%
same,residual activity,[3],81%
same,residual activity,[4],88%
same,residual activity,[5],87%
same,residual activity,[6],106%
same,residual activity,[7],105%
same,residual activity,[8],91%
same,residual activity,[9],127%
same,residual activity,[10],105%
same,residual activity,[11],101%
same,residual activity,[12],94%
same,residual activity,[13],92%
same,residual activity,[14],97%
same,residual activity,[15],114% (inactive)
same,residual activity,[16],108%
same,residual activity,[17],85%
same,residual activity,[18],95%
same,residual activity,[19],110%
same,residual activity,[20],97%
Oc1n[nH]c2nnc(-c3c(-c4ccccc4)nn4ccccc34)cc12,residual activity,[1],97%
same,residual activity,[2],114%
same,residual activity,[3],106%
same,residual activity,[4],75%
same,residual activity,[5],67%
same,residual activity,[6],92%
same,residual activity,[7],80%
same,residual activity,[8],67%
same,residual activity,[9],37%
same,residual activity,[10],104%
same,residual activity,[11],78%
same,residual activity,[12],89%
same,residual activity,[13],81%
same,residual activity,[14],75%
same,residual activity,[15],104% (inactive)
same,residual activity,[16],103%
same,residual activity,[17],89%
same,residual activity,[18],71%
same,residual activity,[19],104%
same,residual activity,[20],98%
Nc1ccc2ncnc(NCCc3ccc(Oc4ccccc4)cc3)c2c1,residual activity,[1],93%
same,residual activity,[2],75%
same,residual activity,[3],23%
same,residual activity,[4],67%
same,residual activity,[5],32%
same,residual activity,[6],97%
same,residual activity,[7],89%
same,residual activity,[8],138%
same,residual activity,[9],114%
same,residual activity,[10],96%
same,residual activity,[11],102%
same,residual activity,[12],90%
same,residual activity,[13],108%
same,residual activity,[14],105%
same,residual activity,[15],113% (inactive)
same,residual activity,[16],111%
same,residual activity,[17],91%
same,residual activity,[18],82%
same,residual activity,[19],107%
same,residual activity,[20],102%
O=C(Nc1cccc(Nc2nccc(Nc3cccc(C(F)(F)F)c3)n2)c1)C1CC1,residual activity,[1],103%
same,residual activity,[2],71%
same,residual activity,[3],32%
same,residual activity,[4],42%
same,residual activity,[5],7%
same,residual activity,[6],78%
same,residual activity,[7],78%
same,residual activity,[8],51%
same,residual activity,[9],6%
same,residual activity,[10],116%
same,residual activity,[11],107%
same,residual activity,[12],84%
same,residual activity,[13],102%
same,residual activity,[14],82%
same,residual activity,[15],84% (inactive)
same,residual activity,[16],77%
same,residual activity,[17],101%
same,residual activity,[18],125%
same,residual activity,[19],99%
same,residual activity,[20],96%
COc1ccc(CNc2nc(N(CCO)CCO)nc3c2ncn3C(C)C)cc1,residual activity,[1],98%
same,residual activity,[2],104%
same,residual activity,[3],101%
same,residual activity,[4],62%
same,residual activity,[5],56%
same,residual activity,[6],102%
same,residual activity,[7],91%
same,residual activity,[8],90%
same,residual activity,[9],129%
same,residual activity,[10],95%
same,residual activity,[11],83%
same,residual activity,[12],83%
same,residual activity,[13],4%
same,residual activity,[14],5%
same,residual activity,[15],112% (inactive)
same,residual activity,[16],108%
same,residual activity,[17],91%
same,residual activity,[18],71%
same,residual activity,[19],101%
same,residual activity,[20],93%

# Reference: ChEMBL document CHEMBL2218924, “A broad activity screen in support of a chemogenomic map for kinase signalling research and drug discovery” (Biochem J, 2013)
